PubChem BioAssay (EPA / NIEHS)
Active and inactive are the calls of the source. The calls were made as follows: active = hit-call score of the fitted dose curve at least 0.9, where 1 is the maximum; inactive = score below 0.9.

How the values were obtained:
Conditions in all cases: mRNA level, 48 h; actives raise or lower the signal
[1] = read-out: Forkhead box O1 (FOXO1), FOXO1 (gene 2308); assay: LTEA_HepaRG_FOXO1: Life Technologies and Expression Analysis (LTEA) Assay for Forkhead box O1 (FOXO1) using HepaRG (AID 2283456)
Method in brief: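 HepaRG, 48 h exposure, 8-pt half-log series from 100 uM in 0.5% DMSO, duplicates; Fluidigm qRT-PCR mRNA, housekeeping-normalised; bidirectional fit vs DMSO baseline.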

[2] = read-out: growth arrest and DNA damage 45 (GADD45A), GADD45A (gene 1647); assay: LTEA_HepaRG_GADD45A: Life Technologies and Expression Analysis (LTEA) Assay for growth arrest and DNA damage 45 (GADD45A) using HepaRG (AID 2283458)
Method in brief: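 HepaRG, 48 h exposure, 8 conc. (top 100 uM, half-log steps), 0.5% DMSO vehicle, duplicates. Read-out: qRT-PCR mRNA level, housekeeping-normalized (ACTB/GAPDH/POLR2A). Curves fit bidirectionally vs DMSO baseline.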

[3] = read-out: Forkhead box O3 (FOXO3), FOXO3 (gene 2309); assay: LTEA_HepaRG_FOXO3: Life Technologies and Expression Analysis (LTEA) Assay for Forkhead box O3 (FOXO3) using HepaRG (AID 2283459)
Method in brief: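 qRT-PCR readout of FOXO3 transcript, normalized to three housekeeping genes (ACTB, GAPDH, POLR2A); gain or loss fitted against 0.5% DMSO vehicle. HepaRG cells, 48 h chemical exposure, 8-point half-log series, top 100 uM.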

[4] = read-out: ABC Transporter (ABCB1), ABCB1 (gene 5243); assay: LTEA_HepaRG_ABCB1: Life Technologies and Expression Analysis (LTEA) Assay for ABC Transporter (ABCB1) using HepaRG (AID 2283460)
Method in brief: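 HepaRG, 48 h exposure, 8-pt half-log series from 100 uM, 0.5% DMSO vehicle, duplicates. Readout: ABCB1 transcript by Fluidigm TaqMan qRT-PCR, housekeeping-normalized; bidirectional curve fit vs DMSO baseline.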

[5] = read-out: growth arrest and DNA damage 45 (GADD45B), GADD45B (gene 4616); assay: LTEA_HepaRG_GADD45B: Life Technologies and Expression Analysis (LTEA) Assay for growth arrest and DNA damage 45 (GADD45B) using HepaRG (AID 2283461)
Method in brief: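 HepaRG, ~100,000 cells/well, 48 h plating; serum-free induction medium; cpd 100 uM top, half-log x8, 0.5% DMSO, duplicate, 48 h; lysis in RLT, RNA isolation, qRT-PCR; norm ACTB/GAPDH/POLR2A; bidirectional fit vs DMSO.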

[6] = read-out: ABC Transporter (ABCC3), ABCC3 (gene 8714); assay: LTEA_HepaRG_ABCC3: Life Technologies and Expression Analysis (LTEA) Assay for ABC Transporter (ABCC3) using HepaRG (AID 2283462)
Method in brief: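 Human HepaRG, 48 h dosing, 8-pt half-log series from 100 uM, 0.5% DMSO vehicle, duplicates. ABCC3 mRNA by TaqMan qRT-PCR, housekeeping-normalized; bidirectional curve fit vs DMSO.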

[7] = read-out: ABC Transporter (ABCC2), ABCC2 (gene 1244); assay: LTEA_HepaRG_ABCC2: Life Technologies and Expression Analysis (LTEA) Assay for ABC Transporter (ABCC2) using HepaRG (AID 2283464)
Method in brief: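 HepaRG, 48 h post-plating; serum-free induction medium; cpd 8-pt, 100 uM top, half-log, 0.5% DMSO, duplicate, 48 h. Readout: ABCC2 mRNA by qRT-PCR, norm. ACTB/GAPDH/POLR2A. Bidirectional fit vs DMSO baseline.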

[8] = read-out: Broad substrate specificity ATP-binding cassette transporter ABCG2 (Homo sapiens) (UniProt Q9UNQ0); assay: LTEA_HepaRG_ABCG2: Life Technologies and Expression Analysis (LTEA) Assay for ABC Transporter (ABCG2) using HepaRG (AID 2283465)
Method in brief: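 HepaRG, 48 h exposure, 8-pt half-log series from 100 uM, 0.5% DMSO vehicle, duplicates. Readout: ABCG2 transcript by qRT-PCR (Fluidigm array), housekeeping-normalized; bidirectional curve fit relative to DMSO baseline.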

[9] = read-out: ATP-citrate lyase (ACLY), ACLY (gene 47); assay: LTEA_HepaRG_ACLY: Life Technologies and Expression Analysis (LTEA) Assay for ATP-citrate lyase (ACLY) using HepaRG (AID 2283466)
Method in brief: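 qRT-PCR readout of ACLY transcript after 48 h chemical treatment of HepaRG cells; expression normalized to three housekeeping genes. Eight-point half-log series, highest 100 uM, 0.5% DMSO vehicle. Gain or loss fitted against DMSO baseline.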

[10] = read-out: Peroxisomal acyl-coenzyme A oxidase 1 (ACOX1) gene, ACOX1 (gene 51); assay: LTEA_HepaRG_ACOX1: Life Technologies and Expression Analysis (LTEA) Assay for Peroxisomal acyl-coenzyme A oxidase 1 (ACOX1) gene using HepaRG (AID 2283467)
Method in brief: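 HepaRG, 48 h chemical exposure, 8-pt half-log series from 100 uM top, 0.5% DMSO vehicle, duplicates. Readout: ACOX1 mRNA by Fluidigm qRT-PCR, housekeeping-normalized; bidirectional fit vs DMSO baseline.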

[11] = read-out: Alkaline Phosphatase, Placental (ALPP) gene, ALPP (gene 250); assay: LTEA_HepaRG_ALPP: Life Technologies and Expression Analysis (LTEA) Assay for Alkaline Phosphatase, Placental (ALPP) gene using HepaRG (AID 2283468);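 as to AC50: differentiated human HepaRG liver cells in serum-free induction medium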
Method in brief: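 HepaRG, 48 h plating then 48 h dosing, serum-free induction medium, 0.5% DMSO. 8 conc, half-log, max 100 uM, duplicates. Endpoint: ALPP transcript by qRT-PCR, housekeeping-normalized; gain or loss fitted vs DMSO.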

[12] = read-out: Bcl-2 (BAD) gene, BAD (gene 572); assay: LTEA_HepaRG_BAD: Life Technologies and Expression Analysis (LTEA) Assay for Bcl-2 (BAD) gene using HepaRG (AID 2283469)
Method in brief: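 HepaRG, 48 h exposure, 8-pt half-log curve from 100 uM in 0.5% DMSO, duplicates. Readout: TaqMan qRT-PCR for BAD mRNA, housekeeping-normalised (ACTB/GAPDH/POLR2A); gain or loss fitted against DMSO baseline.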

[13] = read-out: Bcl-2 (BAX) gene, BAX (gene 581); assay: LTEA_HepaRG_BAX: Life Technologies and Expression Analysis (LTEA) Assay for Bcl-2 (BAX) gene using HepaRG (AID 2283470)
Method in brief: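 qRT-PCR read-out of BAX mRNA, normalized to three housekeeping genes, after 48 h chemical exposure of human HepaRG cells in serum-free induction medium; eight-point half-log series, top 100 uM, 0.5% DMSO vehicle; bidirectional fit versus DMSO.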

[14] = read-out: adenosine kinase (ADK) gene, ADK (gene 132); assay: LTEA_HepaRG_ADK: Life Technologies and Expression Analysis (LTEA) Assay for adenosine kinase (ADK) gene using HepaRG (AID 2283471)
Method in brief: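 Differentiated HepaRG cells dosed 48 h in serum-free induction medium, 0.5% DMSO vehicle, eight half-log concentrations from 100 uM, in duplicate. ADK mRNA by TaqMan qRT-PCR normalised to ACTB, GAPDH, POLR2A; bidirectional fit versus DMSO.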

[15] = read-out: Alpha-fetoprotein (AFP) gene, AFP (gene 174); assay: LTEA_HepaRG_AFP: Life Technologies and Expression Analysis (LTEA) Assay for Alpha-fetoprotein (AFP) gene using HepaRG (AID 2283472)
Method in brief: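 qRT-PCR (Fluidigm TaqMan) readout of AFP transcript, normalized to three housekeeping genes, fitted bidirectionally against 0.5% DMSO baseline. HepaRG cells received chemicals for 48 h in serum-free induction medium, top concentration 100 uM, half-log steps.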

BCL2L11 (gene 10018) = assay: LTEA_HepaRG_BCL2L11: Life Technologies and Expression Analysis (LTEA) Assay for Bcl-2 (BCL2L11) gene using HepaRG (AID 2283473)
Method in brief: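 Read-out is BCL2L11 transcript level by qRT-PCR, normalized to three housekeeping genes and fitted bidirectionally against 0.5% DMSO vehicle. HepaRG cells received chemicals for 48 h in serum-free induction medium, 100 uM down in half-log dilutions.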

[16] = read-out: Apolipoprotein A-V (APOA5) gene, APOA5 (gene 116519); assay: LTEA_HepaRG_APOA5: Life Technologies and Expression Analysis (LTEA) Assay for Apolipoprotein A-V (APOA5) gene using HepaRG (AID 2283474)
Method in brief: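 Readout is APOA5 transcript level by qRT-PCR on Fluidigm dynamic arrays, normalized to three housekeeping genes. HepaRG cultures received chemicals for 48 h at up to 100 uM (half-log steps, 0.5% DMSO), with gain or loss scored relative to DMSO.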

[17] = read-out: Apoptosis regulator Bcl-2 (Homo sapiens) (UniProt P10415); assay: LTEA_HepaRG_BCL2: Life Technologies and Expression Analysis (LTEA) Assay for Bcl-2 gene using HepaRG (AID 2283475)
Method in brief: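 qRT-PCR read-out (Fluidigm TaqMan) of BCL2 transcript, normalised to three housekeeping genes, after 48 h chemical exposure of HepaRG cells; 8-point half-log series, top 100 uM, 0.5% DMSO vehicle. Gain or loss of signal fitted relative to DMSO baseline.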

[18] = read-out: ABC Transporter (ABCB11), ABCB11 (gene 8647); assay: LTEA_HepaRG_ABCB11: Life Technologies and Expression Analysis (LTEA) Assay for ABC Transporter (ABCB11) using HepaRG (AID 2283463)
Method in brief: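 HepaRG, 48 h exposure, 8-pt half-log CRC top 100 uM, 0.5% DMSO vehicle, duplicates. Readout: TaqMan qRT-PCR of ABCB11 mRNA, housekeeping-normalized (ACTB/GAPDH/POLR2A). Bidirectional fit vs DMSO baseline.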

Measured: AC50

Sequence of Broad substrate specificity ATP-binding cassette transporter ABCG2 (Homo sapiens) (Q9UNQ0 whole entry, looked up): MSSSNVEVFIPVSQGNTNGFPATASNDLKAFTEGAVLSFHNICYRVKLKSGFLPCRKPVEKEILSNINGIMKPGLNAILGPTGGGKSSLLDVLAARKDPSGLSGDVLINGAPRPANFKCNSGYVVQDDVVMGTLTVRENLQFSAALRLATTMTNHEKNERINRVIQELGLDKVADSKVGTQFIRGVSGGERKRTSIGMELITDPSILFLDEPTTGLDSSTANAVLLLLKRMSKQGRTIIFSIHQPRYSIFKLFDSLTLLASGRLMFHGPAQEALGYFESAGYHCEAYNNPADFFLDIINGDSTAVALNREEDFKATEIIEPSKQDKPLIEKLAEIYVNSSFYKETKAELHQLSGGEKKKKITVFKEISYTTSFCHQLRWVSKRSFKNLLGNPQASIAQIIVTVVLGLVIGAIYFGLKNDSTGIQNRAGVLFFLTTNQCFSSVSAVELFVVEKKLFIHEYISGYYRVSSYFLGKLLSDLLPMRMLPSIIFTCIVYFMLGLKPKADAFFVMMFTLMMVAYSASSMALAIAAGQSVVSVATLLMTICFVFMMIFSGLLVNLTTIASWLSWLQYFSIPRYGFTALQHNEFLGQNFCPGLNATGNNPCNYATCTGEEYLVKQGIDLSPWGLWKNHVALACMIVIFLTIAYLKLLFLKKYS
Sequence of Apoptosis regulator Bcl-2 (Homo sapiens) (P10415 whole entry, looked up): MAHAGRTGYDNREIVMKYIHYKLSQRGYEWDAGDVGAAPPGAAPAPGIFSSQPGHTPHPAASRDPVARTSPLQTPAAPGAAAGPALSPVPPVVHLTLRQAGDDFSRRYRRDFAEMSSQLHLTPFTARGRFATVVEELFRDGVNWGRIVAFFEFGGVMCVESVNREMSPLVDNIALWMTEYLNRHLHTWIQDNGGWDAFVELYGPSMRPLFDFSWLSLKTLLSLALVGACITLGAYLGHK

COc1nc(NC(C)C)nc(NC(C)C)n1
active: [4] 9.31 µM
not listed: [18]
inactive: all other assays above

CN(C)C(=S)SSC(=S)N(C)C
not listed: [14]
inactive: all other assays above

CC1COC(Cn2cncn2)(c2ccc(Oc3ccc(Cl)cc3)cc2Cl)O1 (stereo not given)
inactive: [6] | [12] | BCL2L11 (gene 10018)
active: [1] 30 µM | [2] 12 µM | [3] 79.2 µM | [4] 81.4 µM | [5] 9.92 µM | [7] 34.4 µM | [8] 12.6 µM | [9] 86.7 µM | [10] 50 µM | [11] 10.9 µM | [13] 13 µM | [15] 11 µM | [16] 12.8 µM | [17] 12.8 µM

COC(=O)N(OC)c1ccccc1COc1ccn(-c2ccc(Cl)cc2)n1
active: [1] 50 µM | [2] 60 µM | [4] 11.6 µM | [8] 25 µM | [10] 77.8 µM | [13] 66.7 µM | [15] 24.9 µM | BCL2L11 (gene 10018) 20.5 µM | [16] 3.56 µM | [17] 89.9 µM
inactive: [3] | [5] | [6] | [7] | [9] | [11] | [12]

OC(c1ccc(Cl)cc1)(c1cncnc1)c1ccccc1Cl (stereo not given)
inactive: [3] | [6] | [8] | [12] | [14] | BCL2L11 (gene 10018)
active: [1] 79 µM | [2] 72.4 µM | [4] 28.5 µM | [5] 66.2 µM | [7] 2.46 µM | [9] 12.6 µM | [10] 92.8 µM | [11] 61.5 µM | [13] 66.4 µM | [15] 80 µM | [16] 72.9 µM | [17] 75.1 µM

COP(N)(=O)SC (stereo not given)
not listed: [14] | [18]
inactive: all other assays above
